Hits are enriched below; roughly 3.5% of the tested compounds scored in any of these assays.
BoNT A protease = BoNT/A light chain protease inhibitors, primary screen, biochemical, flow cytometry, MLPCN library. Botulinum neurotoxin type A light chain protease (Clostridium botulinum A str. ATCC 3502). multiplex microsphere protease substrate cleavage. inhibition, % at 10 µM. hit rate 0.17% among 360,000
Anthrax LF prot = Bacillus anthracis LF protease inhibitors, primary screen, biochemical, multiplex microsphere, MLPCN library | inhibition, % at 10 µM | Lethal factor (Bacillus anthracis), P15917 | multiplex microsphere protease cleavage assay | hit rate 0.12% among 360,000
Target sequence (P15917 whole entry, looked up): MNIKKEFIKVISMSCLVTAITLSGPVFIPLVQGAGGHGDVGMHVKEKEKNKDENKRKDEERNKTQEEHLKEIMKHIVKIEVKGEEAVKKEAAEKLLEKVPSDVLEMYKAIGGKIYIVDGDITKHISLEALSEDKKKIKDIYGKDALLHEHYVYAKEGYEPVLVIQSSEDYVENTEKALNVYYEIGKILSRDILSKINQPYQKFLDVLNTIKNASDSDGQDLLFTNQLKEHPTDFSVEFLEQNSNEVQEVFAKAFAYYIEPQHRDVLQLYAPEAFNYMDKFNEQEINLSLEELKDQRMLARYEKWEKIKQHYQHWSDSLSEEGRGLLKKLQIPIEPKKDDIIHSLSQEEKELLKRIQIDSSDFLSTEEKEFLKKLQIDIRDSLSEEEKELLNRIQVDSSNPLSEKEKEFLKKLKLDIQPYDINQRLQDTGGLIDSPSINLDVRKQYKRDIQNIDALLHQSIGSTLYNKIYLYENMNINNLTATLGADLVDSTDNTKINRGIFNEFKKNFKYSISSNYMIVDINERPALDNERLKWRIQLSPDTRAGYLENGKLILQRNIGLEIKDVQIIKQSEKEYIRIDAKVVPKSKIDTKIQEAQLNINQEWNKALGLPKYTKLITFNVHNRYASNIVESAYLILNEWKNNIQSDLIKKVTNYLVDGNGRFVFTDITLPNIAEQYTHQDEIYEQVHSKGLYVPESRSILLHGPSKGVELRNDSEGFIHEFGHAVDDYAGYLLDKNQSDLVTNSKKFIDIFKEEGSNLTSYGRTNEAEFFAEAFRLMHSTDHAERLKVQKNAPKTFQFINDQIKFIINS
Autofluor counter = compound fluorescence in toxin protease inhibitor counterscreen. compound autofluorescence counterscreen, microsphere flow cytometry; hits give high values. fluorescence intensity (no concentration beside the values). hit rate 3.1% among 360,000; in the data active = fluorescence intensity above about 16000; inconclusive = no clear call, values can overlap the other calls
BoNT-F LC inh = BoNT/F light chain protease inhibitors, primary screen, biochemical, flow cytometry, MLPCN library. Botulinum neurotoxin type F light chain protease (Clostridium botulinum). Multiplex microsphere protease cleavage assay. inhibition, % at 10 µM. hit rate 0.22% among 360,000; in the data active = inhibition above about 35%, passing the limit was not always enough; inconclusive = no clear call, values can overlap the other calls
BJeLR lethal = MLPCN primary cell-based screen for lethality selective to Ras in HRASV12 cells; BJeLR (HRASV12) viability, CellTiter-Glo ATP luminescence, 48 h; inhibition, % (test concentration not listed); hit rate 0.17% among 300,000; in the data active = inhibition above about 50%; inconclusive = no clear call, values can overlap the other calls
Numbers stand for hits; 0 = inactive; ? = inconclusive; - = no result shown. Rule as the data show it, unless noted: active = inhibition above about 30%; inconclusive = no clear call, values can overlap the other calls; inactive = below that.

SMILES | BoNT A protease | Anthrax LF prot | Autofluor counter | BoNT-F LC inh | BJeLR lethal
CCOC(=O)c1oc2ccccc2c1CN1CCCCC1 | 0 | 0 | 0 | 0 | 0
CC1C(=O)N(Cc2cn(CCC3OCCCO3)nn2)CCS(=O)(=O)N1Cc1ccc(-c2ccc(Cl)c(Cl)c2)cc1 (stereo unspecified) | 0 | 0 | 0 | 0 | -
CCc1c(-c2ccccc2)nc2sc3c(c2c1N)CCCC3 | 0 | 0 | 0 | 0 | 0
CCOC(=O)C(O)(c1ccc(NC(=O)NC2CCCCC2)cc1)C(F)(F)F (stereo unspecified) | 0 | 0 | 23646 | 0 | 0
CCCCNC(=S)Nc1cccc2cnccc12 | 0 | 0 | 0 | 0 | 0
COc1ccc(N(C)S(=O)(=O)c2ccc(Cl)c(C(=O)NCC(C)(C)N3CCOCC3)c2)cc1 | 0 | 0 | 0 | 0 | -
CNc1nnc(-c2ccncc2)s1 | 0 | 0 | 16766 | 0 | 0
COC(=O)CC1COc2ccccc2N1C(=O)c1ccc(Cl)cc1 (stereo unspecified) | 0 | 0 | 23189 | 0 | 0
O=C(N/N=C\c1c(O)ccc2ccccc12)c1ccc(S(=O)(=O)N2CCCCC2)cc1 | 31.9 | 0 | 0 | 0 | 76.9
Cc1ccc(NC(=O)CCn2c(=O)[nH]c3ccsc3c2=O)cc1 | - | - | - | - | 0
Oc1ccc2ccccc2c1/C=N/n1cnnc1 | 0 | 0 | 22040 | 0 | 0
O=C1CC(CCC(=O)NC2CC2)c2ccccc2N1 (stereo unspecified) | 0 | 0 | 20432 | 0 | 0
CCOC(=O)c1ccc(Nc2ncnc3c2cnn3C)cc1 | 0 | 0 | 0 | 0 | 0
CCC(=O)N(CC)C1=C(O)c2ccccc2C(=O)C1=O | 0 | 0 | 20676 | 0 | 0
CCOC(=O)c1c2c(n(Cc3ccccc3)c1C)C(=O)C(=O)c1ccccc1-2 | 0 | 0 | 0 | 0 | -
O=C(CSc1nc2scc(-c3ccco3)c2c(=O)n1-c1ccccc1)N1CCOCC1 | 0 | 0 | 21589 | 0 | 0
Cc1nc(CCNC(=O)C2CCC(=O)N(CCc3cccc(F)c3)C2)sc1C (stereo unspecified) | 0 | 0 | 0 | 0 | 0
COc1ccc(N(CC(=O)NCc2ccco2)S(=O)(=O)c2ccccc2)cc1 | 0 | 0 | 0 | 0 | 0
COc1ccc(OCC(=O)Nc2ccc(NC(=O)c3cccs3)c(OC)c2)cc1 | 0 | 0 | 0 | 0 | 0
COc1ccccc1NC(=O)c1cccs1 | 0 | 0 | 16647 | 0 | 0
CCCCc1cc(=O)oc2c(CN(C)C)c(O)ccc12 | 0 | 0 | 0 | 0 | 0
C=CCN1C(=O)c2cccc3c(N4CCCCC4)ccc(c23)C1=O | 30 | 0 | 0 | 0 | 0
CCN(CC)C1=CC(=O)OC12CCCCC2 | ? | 0 | 22472 | 0 | 0
Cc1cccc(Cn2cnc3c(nnn3Cc3ccccc3F)c2=O)c1 | 0 | 0 | 22956 | 0 | 0
Cc1c(C(=O)N2CCCc3ccccc32)oc2ccc(S(=O)(=O)N3CCOCC3)cc12 | 0 | 0 | 16777 | 0 | 0
SMILES | BoNT A protease | Anthrax LF prot | Autofluor counter | BoNT-F LC inh | BJeLR lethal
Cc1cc(C(=O)Nc2ccccc2C(F)(F)F)no1 | ? | 0 | 24116 | 0 | 0
CCc1ccc2[nH]c(=O)c(C(c3nnnn3Cc3ccccc3)N3CCOCC3)cc2c1 (stereo unspecified) | ? | 0 | 21543 | 0 | 0
Cc1cccc(C)c1NC(=O)CNC(=O)CNC(=O)c1ccc2c(c1)OCO2 | 0 | 0 | 0 | 0 | 0
C=C1CC[C@@H]2[C@](C)(CCC[C@@]2(C)/C=C/[C@@H](O)C(C)(C)O)[C@H]1CC(=O)NCCS(=O)(=O)O | 0 | 0 | 0 | 0 | -
COc1cc(-c2nnc(-c3ccccc3)o2)cc(OC)c1OC | 0 | 0 | 0 | 0 | 0
CCCC(=O)c1cc(F)c(N2CCN(C(=O)OCC)CC2)cc1C | 0 | 0 | 0 | 0 | 0
O=C(CSc1ccccc1)Nc1ccncc1 | 0 | 0 | 0 | 0 | 0
Cc1ccc(Cn2c(N)c(S(=O)(=O)c3cccs3)c3nc4ccccc4nc32)cc1 | 0 | 0 | 18251 | 0 | -
Cc1ccc(Cl)cc1NC(=O)c1cccc(OC(F)F)c1 | 0 | 0 | 20132 | 0 | 0
CSc1nc(N2CCN(c3ccccc3Cl)CC2)c2ccccc2n1 | 0 | 0 | 0 | 0 | 0
CC(C)CNc1ncnc2c1ncn2[C@H]1CN(Cc2ccco2)C[C@@H](CO)O1 | 0 | 0 | 0 | 0 | -
CCCC1CCC(C2=N/C(=C\c3ccc(OC)c(OC)c3)C(=O)O2)CC1 (stereo unspecified) | 0 | 0 | 22779 | 0 | 0
Cc1cc(NC(=O)CN2CCN(c3ccccc3O)CC2)no1 | 0 | 0 | 17083 | 0 | 0
CC1=C(C(=O)N(C(C)C)C(C)C)CC(CC(=O)NCc2cccc3ccccc23)C(=O)N1Cc1ccccc1 (stereo unspecified) | 0 | 0 | 0 | 0 | -
CCC1=NN(C(=O)c2cccc([N+](=O)[O-])c2)C(O)(c2ccc(C)cc2)C1 (stereo unspecified) | 0 | 0 | 0 | 0 | 0
COc1ccccc1Oc1cc(C#N)c(C#N)cc1-n1nnc2ccccc21 | 0 | 0 | 22329 | 0 | 0
CN(Cc1ccc(C(C)(C)C)cc1)C(=O)C1CCN(C(=O)Nc2ccccc2)CC1 | 0 | 0 | ? | 0 | 0
CCc1c(C)c(C#N)c2nc3ccccc3n2c1Cl | - | - | - | - | 129
O=C1CSc2ccccc2N1Cc1ccccc1F | 0 | 0 | 24057 | 0 | 0
CCCCNC(=O)c1nc(C2CCN(S(=O)(=O)c3cccc(C(F)(F)F)c3)CC2)oc1-c1cccc(C(F)(F)F)c1 | 0 | 0 | 0 | 0 | -
COC(=O)C1=COC(OC2OC(CO)C(O)C(O)C2O)C2C(C)CC(=O)C12 (stereo unspecified) | 0 | 0 | 0 | 0 | -
CCN1CCN(Cc2oc(CO)cc(=O)c2O)CC1 | ? | 0 | 19271 | 0 | 0
COc1ccc(S(=O)(=O)N(CC(=O)NCc2ccco2)c2ccccc2)cc1 | ? | 0 | 19214 | 0 | 0
COc1ccc(N(CC(=O)Nc2cc(Cl)ccc2OC)S(=O)(=O)c2c(C)noc2C)cc1 | ? | 0 | 20289 | 0 | 0
CC1(Cc2ccccc2Cl)C(=O)Nc2c(Cl)ccc(Cl)c21 (stereo unspecified) | 0 | 0 | 0 | 0 | -
SMILES | BoNT A protease | Anthrax LF prot | Autofluor counter | BoNT-F LC inh | BJeLR lethal
COc1cccc(C(=O)NCc2nnc(SCC(=O)Nc3nccs3)n2-c2cccc(C)c2)c1 | 0 | 0 | 16987 | 0 | 0
CCOC(=O)N1CCN(S(=O)(=O)c2ccc(OC)c(OC)c2)CC1 | 0 | 0 | 25529 | 0 | 0
COc1ccc(F)cc1S(=O)(=O)N1CC(C)CC(C)C1 (stereo unspecified) | 0 | 0 | 20024 | 0 | 0
COc1ccc(NCc2nnc(SCC(=O)Nc3nc(-c4ccccc4)cs3)n2-c2ccccc2)cc1 | 0 | 0 | 0 | 0 | 0
COCCn1c(SCC(=O)Nc2ccc3c(c2)OCCO3)nnc1-c1c[nH]c2ccccc12 | 0 | 0 | 22982 | 0 | -
COC(=O)c1ccccc1NC(=O)Cn1c(SC)c(F)cnc1=O | 0 | 0 | 19945 | 0 | 0
CC(=O)Nc1ccc(S(=O)(=O)NCCC(=O)NCc2ccco2)cc1 | 0 | 0 | 0 | 0 | -
CCn1c(=N)n(CC(O)c2ccco2)c2ccccc21 (stereo unspecified) | 0 | 0 | 28325 | 0 | 0
O=C(Nc1cc(SCCO)cc([N+](=O)[O-])c1)c1ccc(Br)o1 | 0 | 0 | 0 | 0 | 0
O=C(CSC(=S)N1CCCC1)NCC(=O)Nc1ccc(F)c(F)c1 | 0 | 0 | ? | ? | 0
